In PubChem BioAssay AID504727 (Broad Institute, 2011):
Calls of active or inactive are those of the source.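 The calls were made as follows: active = fitted half-maximal concentration AC50 at or below ten times the highest valid tested dose, with signal falling as DNA is displaced (actives reach about 34 µM in these data); inconclusive = flat fit at moderate signal loss, or poor fit quality; inactive = the rest, including signal rising instead of falling.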

Assay: DNA intercalators displacing acridine orange, dose response, artefact control for KSHV LANA DNA-binding inhibitor project, biochemical, fluorescence polarization, cherry-picked samples, set 2 (AID 504727)
Settings: AC50: Acridine orange-DNA displacement; series mostly up to 35 µM

Structure (SMILES) | AC50
CCn1c(-c2ccc([N+](=O)[O-])cc2)n[nH]c1=S | inactive
COc1ccc(Cl)cc1C(=O)NNC(=O)c1cc2ccccc2o1 | inactive
COc1cccc(NC(=O)CN(C)CC(=O)NCc2ccco2)c1 | inactive
O=C(O)CC(C(=O)O)N1C(=O)/C(=C/C=C/c2ccco2)SC1=S (stereo not drawn) | inactive
c1ccc(-c2cn3nc(-c4ccccc4)c(-c4ccccc4)nc3n2)cc1 | 23 µM (active)
O=C1/C(=C/C=C/c2ccco2)SC(=S)N1NS(=O)(=O)c1ccccc1 | inactive
Cc1nn(C)c(C)c1N1C(=O)c2cccc3c(N)ccc(c23)C1=O | 0.768 µM (active)
O=C(OCc1ccccc1)N1C=CC2CC1c1c(Cl)cccc12 (stereo not drawn) | inactive
CN1C(=O)NC(c2ccccc2[N+](=O)[O-])C2=C1CCCC2=O (stereo not drawn) | 29.7 µM (active)
O=C(O)/C=C/c1ccccc1Oc1ccccc1 | inactive
Nc1cccc2cc(S(=O)(=O)O)ccc12 | inactive
O=C(/C=C\c1ccccc1)Oc1cccc2cccnc12 | inactive
O=c1[nH][nH]cc1C=Nc1ccc(Cl)cc1Cl | inactive
Cc1cc(C)c2c(c1)NC(C(=O)O)C1CC=CC21 (stereo not drawn) | inactive
CC(C)=C1C2C=CC1C(C(=O)Nc1cc(C)ccc1C)C2C(=O)O (stereo not drawn) | inactive
CC(=O)NC(C(=O)c1ccccc1)C(=O)c1ccccc1 | inactive
Nc1nnc(CC(=O)N/N=C/c2cc([N+](=O)[O-])cc(Br)c2O)s1 | inactive
COC(=O)c1ccc(Oc2nc(Nc3ccc(F)cc3)nc(N3CCCC3)n2)cc1 | inactive
CCCN(CCC)S(=O)(=O)c1ccc(C(=O)OCCN2C(=O)c3cccc4c(N5CCOCC5)ccc(c34)C2=O)cc1 | 6.89 µM (active)

Structure (SMILES) | AC50
NS(=O)(=O)c1cc(C(=O)NC2CCSc3ccccc32)ccc1Cl (stereo not drawn) | inactive
O=S(=O)(O)c1cc(O)c2ccc(Nc3ccccc3)cc2c1 | inactive
CN(C)c1ccc(/C=N/N(CCO)C2=NS(=O)(=O)c3ccccc32)cc1 | 4.28 µM (active)
Cc1ccc(CSc2ncnc3onc(C)c23)cc1 | inactive
CCN(C(=O)COC(=O)CCCOc1ccc(Cl)cc1C)c1c(N)n(Cc2ccccc2)c(=O)[nH]c1=O | inactive
Cc1ccc(S(=O)(=O)Nc2ccc(Br)cc2C(NCC(=O)O)c2ccccc2)cc1 (stereo not drawn) | inactive
Cn1c(=O)c(N)c2c3c(c(Br)ccc31)C(=O)c1ccccc1-2 | 2.99 µM (active)
CCCCN(C(=O)CSc1nnc(-c2ccc(Cl)cc2)o1)c1c(N)n(CC(C)C)c(=O)[nH]c1=O | inactive
Clc1ccc(C2=CC(c3ccco3)n3ncnc3N2)cc1 (stereo not drawn) | inactive
O=c1[nH]c(=S)[nH]c2c1C(c1ccc(Br)cc1)c1c([nH]c(=S)[nH]c1=O)O2 | inactive
COc1ccc(/C=N/NC(=O)c2ccc3nc[nH]c3c2)c(OC)c1 | inactive
O=C(O)c1[nH]c2ccccc2c1C(c1cc(Cl)cc([N+](=O)[O-])c1O)c1c(C(=O)O)[nH]c2ccccc12 | inactive
O=C(CN1C(=O)NC2(CCCC2)C1=O)Nc1ccccc1-c1ccccc1 | inactive
Nc1ccc(C(=O)Nc2ccc3c(O)cc(S(=O)(=O)O)cc3c2)cc1 | inactive
Brc1c(CSc2nncc3ccccc23)nc2ccccn12 | inactive
Cc1ccc(S(=O)(=O)/N=C2/C=C(Sc3ncn[nH]3)C(=O)c3ccccc32)cc1 | inactive
O=C(O)c1cccc(-n2cccc2/C=C2/NC(=O)N(c3ccc(Cl)cc3)C2=O)c1 | inactive
COC(=O)\C(C(C)=O)=C(/C=C/C=C/C=C/N(C)C)N(C)C | inactive
CCOc1ccc(Nc2ccc(N)c(S(=O)(=O)O)c2)cc1 | inactive
